This is an account of results in PubChem BioAssay (NCI).

This is part of a sample that, as a whole, favours compounds with a hit. Of some 83,000 tested, about 20% had one in any assay.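 The test compound was applied at a single concentration to cells in 96-well plates for 48 hours, and percent growth was recorded.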 A number with no mark means an inactive call. Active and inactive are the calls of the source. The calls were made as follows: active = growth percent below 10; inactive = the rest.

Holding throughout (assay): NCI-60 one-dose screen, 48 h (100 = growth as untreated, 0 = no growth, -100 = all killed)
Common to all, as to conditions: 10 µM unless noted

The subject of assay [1] is DU-145 prostate.
The test system of assay [2] is K-562 leukemia.
In assay [3] the test system is MALME-3M melanoma.
Assay [4] relates to MDA-MB-231 breast.
For assay [5], the system named is RXF 393 renal.
The test system of assay [6] is SF-268 CNS.
The subject of assay [7] is SF-295 CNS.
The test system of assay [8] is SF-539 CNS.
The test system of assay [9] is UACC-257 melanoma.
Assay [10] has as its system M14 melanoma.
Assay [11] relates to HCT-15 colon.
The test system of assay [12] is HT29 colon.
Assay [13] relates to SNB-75 CNS.
In assay [14] the test system is SNB-19 CNS.
Assay [15] relates to U251 CNS.
In assay [16] the test system is PC-3 prostate.
Assay [17] deals with SK-MEL-5 melanoma.
Assay [18] relates to UACC-62 melanoma.
Assay [19] concerns LOX IMVI melanoma.
Assay [20] deals with SK-MEL-28 melanoma.

On to `O=C(/C=C/c1c(Cl)nc2sccn12)c1nccs1`, for which the growth in [1] is 112%; in [2] it was 84.3%; in assay [3], 108%; in assay [4], 95.8%; in [5], 70.7%; in assay [6], 84.8%. Moreover, the growth in assay [7] is 110%; in [8], 106%; in assay [9], 81%; in [10], 93.9%; in assay [11], 99.3%; in assay [12] it was 97.5%. Moreover, the growth in assay [13] was 67.1%; in assay [14], 102%; in [15], 91.6%; in assay [16] it was 91.1%; in assay [17], 95.6%; in [18], 89.7%. For the same compound, the growth is 89.1% in [19] and 104% in assay [20].
In the case of `CCOP(=O)(OCC)C1CP(=O)(c2ccccc2)CC(C)=C1Cl` (stereo not given), the growth in assay [1] was 104%; in assay [2] it was 93.4%; in [3] it was 90.9%; in assay [4] it was 95%; in assay [5], 78.1%; in [6], 104%. For the same compound, the growth in assay [7] is 96.7%; in assay [8], 104%; in [9] it was 92.2%; in [10] it was 63.2%; in assay [11], 102%; in assay [12] it was 118%. Also, the growth is 90.9% in assay [13]; 104% in [14]; 96.9% in assay [15]; 90% in assay [16]; 103% in [17]; 95.1% in assay [18]. For the same compound, the growth is 88.9% in [19] and 104% in assay [20].
As to `COc1cc(/C=C/C(=O)c2c(C)nc3ccccc3c2/C=C/c2ccc(C)cc2)cc(OC)c1OC`, the growth is 14.7% in assay [1]; 12% in [2]; 39.5% in assay [3]; 16.6% in assay [4]; 3.96% (active) in assay [5]; 44.7% in [6]. For the same compound, the growth is 38.8% in assay [7]; 19.5% in assay [8]; 43.8% in assay [9]; 23.9% in [10]; -19.4% (active) in assay [11]; 14% in assay [12]. Moreover, the growth is 22.7% in assay [13]; 40.1% in assay [14]; 20.9% in [15]; 25.8% in assay [16]; 26% in assay [17]; 25.6% in assay [18]. Also, the results for the growth in [19] and in [20] were -22.8% (active) and 20.3%, respectively.
Take `CCCCC1CCCCN1C(=O)OCC` (stereo not given): the growth is 108% in assay [1]; 107% in assay [2]; 108% in [3]; 107% in [4]; 152% in assay [5]; 106% in assay [6]. Besides, the growth in [7] is 127%; in assay [8] it was 99.7%; in assay [9], 108%; in [10], 101%; in assay [11] it was 103%; in [12], 94.1%. For the same compound, the growth in assay [13] is 97.8%; in assay [14] it was 106%; in [15], 96.1%; in [16], 93.5%; in assay [17], 111%; in assay [18] it was 107%. The growth in assay [19] was 101%; in assay [20], 104%.
Turning to `C=CCOC1=CC(=O)c2ccccc2C1=O`, the growth is 59.9% in assay [1]; 26.8% in assay [2]; 69% in assay [3]; 77.3% in assay [4]; 111% in [5]; 82% in assay [6]. Also, the growth in [7] is 98.1%; in [8], 116%; in [9] it was 55.8%; in assay [10], 79.5%; in [11] it was 94.9%; in assay [12], 80.5%. The growth in assay [13] is 48%; in [14], 104%; in [15], 86.7%; in assay [16], 85.9%; in assay [17] it was 27.3%; in [18], 57%. Further, the growth is 3.82% (active) in [19] and 87% in [20].
As to `Cc1ccc(/C=C2\C(=O)N(C)c3ccc(S(=O)(=O)Nc4ccc(C(C)(C)C)cc4)cc32)s1`, the growth in assay [1] was 38.9%; in assay [2], 66.7%; in assay [3], 42.5%; in assay [4] it was 21.2%; in [5], 42.1%; in assay [6], 26.7%. Further, the growth in [7] is 42.6%; in assay [8] it was 19.4%; in assay [9], 76%; in assay [10] it was 67%; in assay [11], 68%; in assay [12], 64.9%. The growth was -18.3% (active) in [13]; 58.3% in assay [14]; 20.5% in [15]; 52.9% in assay [16]; 82.3% in [17]; 60.7% in assay [18]. Also, the growth was 28.2% in [19] and 69.1% in [20].
On to `O=C1/C(=C/c2ccc(Br)cc2)C=C(c2ccccc2)N1CCc1ccccc1`, for which the growth in assay [1] is 54.1%; in assay [2], 75.5%; in assay [3] it was 50.5%; in assay [4] it was 24.8%; in assay [5] it was 31.5%; in [6], 33.7%. Also, the growth in [7] was -25.6% (active); in assay [8] it was 36%; in [9] it was 43.7%; in [10], 49.9%; in assay [11] it was 69.7%; in [12], 32.5%. For the same compound, the growth in assay [13] is -34.3% (active); in assay [14], 6.97% (active); in assay [15], 6.97% (active); in assay [16], 22.1%; in assay [17], 77.1%; in assay [18], 46.6%. For the same compound, the growth is 42.2% in [19] and 70.2% in assay [20].
